PubChem BioAssay AID1159580 (chemical genetic matrix, 2015)
Screen size: about 5,500 compounds; about 2,000 (36%) were called active. Inconclusive results (about 18%) are left out. No stated cut-off is given here; in the data, active means normalized growth mostly below about 0.91 (no sharp cut-off); inconclusive means no clear call, values can overlap the other calls; inactive means mostly above about 0.92. The list shows a part of the results.

Test: chemical genetic growth profiling, strain panel (AID 1159580);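 further: tested at 20 µM; growth read once vehicle control cultures reached saturation at 30 °C; 1 = growth at the plate median or of vehicle wells; lower values mean less growth of the strain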
Conditions: growth OD

Measured: normalized growth

CCCCOC(=O)c1ccccc1C(=O)OCCCC
inactive: S. cerevisiae deletion strains, locus YJR066W, strain TOR1, hits give low values 0.92 | S. cerevisiae deletion strains, locus YJR075W, strain HOC1, hits give low values 0.991 | S. cerevisiae deletion strains, locus YKL009W, strain mrt4, hits give low values 0.941 | S. cerevisiae deletion strains, locus YKL068W, hits give low values 0.977 | S. cerevisiae deletion strains, locus YKL085W, strain MDH1 (second series), hits give low values 0.984 | S. cerevisiae deletion strains, locus YKL085W, strain MDH1, hits give low values 0.984 | S. cerevisiae deletion strains, locus YKL160W, strain elf1, hits give low values 0.985 | S. cerevisiae deletion strains, locus YKL190W, strain CNB1, hits give low values 0.972 | S. cerevisiae deletion strains, locus YKR001C, strain vps1, hits give low values 0.983 | S. cerevisiae deletion strains, locus YKR026C, strain gcn3, hits give low values 0.986 | S. cerevisiae deletion strains, locus YKR091W, strain srl3, hits give low values 0.982 | S. cerevisiae deletion strains, locus YLL001W, strain dnm1, hits give low values 0.987 | S. cerevisiae deletion strains, locus YLL026W, hits give low values 0.982 | S. cerevisiae deletion strains, locus YLL041C, strain sdh2, hits give low values 0.975 | S. cerevisiae deletion strains, locus YLR027C, strain aat2, hits give low values 0.974 | S. cerevisiae deletion strains, locus YLR039C, strain RIC1, hits give low values 0.941 | S. cerevisiae deletion strains, locus YLR058C, strain SHM2, hits give low values 0.968 | S. cerevisiae deletion strains, locus YLR102C, strain apc9, hits give low values 0.982 | S. cerevisiae deletion strains, locus YLR113W, strain HOG1, hits give low values 0.89 | S. cerevisiae deletion strains, locus YLR221C, strain rsa3, hits give low values 0.957 | S. cerevisiae deletion strains, locus YLR258W, strain gsy2, hits give low values 0.974 | S. cerevisiae deletion strains, locus YLR262C, strain YPT6, hits give low values 0.931 | S. cerevisiae deletion strains, locus YLR268W, strain sec22, hits give low values 0.96 | S. cerevisiae deletion strains, locus YLR320W, strain mms22, hits give low values 0.924 | S. cerevisiae deletion strains, locus YLR330W, strain CHS5, hits give low values 0.977 | S. cerevisiae deletion strains, locus YLR342W, strain FKS1 (second series), hits give low values 0.875 | S. cerevisiae deletion strains, locus YLR342W, strain FKS1, hits give low values 0.948 | S. cerevisiae deletion strains, locus YLR357W, strain rsc2, hits give low values 1.02 | S. cerevisiae deletion strains, locus YLR370C, strain arc18, hits give low values 0.99 | S. cerevisiae deletion strains, locus YLR371W, strain rom2, hits give low values 0.974 | S. cerevisiae deletion strains, locus YLR384C, strain iki3, hits give low values 0.99 | S. cerevisiae deletion strains, locus YLR418C, strain cdc73, hits give low values 0.978 | S. cerevisiae deletion strains, locus YML016C, strain PPZ1, hits give low values 0.992 | S. cerevisiae deletion strains, locus YML032C, strain rad52, hits give low values 0.982 | S. cerevisiae deletion strains, locus YML120C, strain ndi1, hits give low values 0.983 | S. cerevisiae deletion strains, locus YML124C, strain tub3, hits give low values 0.975 | S. cerevisiae deletion strains, locus YMR058W, strain fet3, hits give low values 0.992 | S. cerevisiae deletion strains, locus YMR078C, strain ctf18, hits give low values 0.979 | S. cerevisiae deletion strains, locus YMR125W, strain sto1, hits give low values 0.969 | S. cerevisiae deletion strains, locus YMR129W, hits give low values 0.98 | S. cerevisiae deletion strains, locus YMR205C, strain PFK2, hits give low values 0.949 | S. cerevisiae deletion strains, locus YMR223W, strain ubp8, hits give low values 0.975 | S. cerevisiae deletion strains, locus YMR231W, strain pep5, hits give low values 0.996 | S. cerevisiae deletion strains, locus YMR263W, strain SAP30, hits give low values 0.977 | S. cerevisiae deletion strains, locus YMR307W, strain GAS1, hits give low values 0.713 | S. cerevisiae deletion strains, locus YNL067W, strain RPL9B, hits give low values 0.979 | S. cerevisiae deletion strains, locus YNL071W, strain lat1, hits give low values 0.944 | S. cerevisiae deletion strains, locus YNL128W, strain TEP1, hits give low values 0.98 | S. cerevisiae deletion strains, locus YNL153C, strain GIM3, hits give low values 0.998 | S. cerevisiae deletion strains, locus YNL183C, strain NPR1, hits give low values 0.911 | S. cerevisiae deletion strains, locus YNL209W, strain ssb2, hits give low values 0.99 | S. cerevisiae deletion strains, locus YNL233W, strain BNI4, hits give low values 0.994 | S. cerevisiae deletion strains, locus YNL248C, strain rpa49, hits give low values 0.987 | S. cerevisiae deletion strains, locus YNL250W, strain rad50, hits give low values 0.961 | S. cerevisiae deletion strains, locus YNL271C, strain bni1, hits give low values 0.978 | S. cerevisiae deletion strains, locus YNL298W, strain CLA4, hits give low values 0.966 | S. cerevisiae deletion strains, locus YNL307C, strain MCK1, hits give low values 0.952 | S. cerevisiae deletion strains, locus YNL322C, strain KRE1 (second series), hits give low values 0.981 | S. cerevisiae deletion strains, locus YNL322C, strain KRE1, hits give low values 0.978 | S. cerevisiae deletion strains, locus YNR049C, strain mso1, hits give low values 0.976 | S. cerevisiae deletion strains, locus YNR052C, strain pop2, hits give low values 0.971 | S. cerevisiae deletion strains, locus YOL006C, strain TOP1, hits give low values 0.94 | S. cerevisiae deletion strains, locus YOL012C, strain htz1 0.914 | S. cerevisiae deletion strains, locus YOL147C, strain pex11, hits give low values 0.976 | S. cerevisiae deletion strains, locus YOR001W, strain rrp6, hits give low values 0.979 | S. cerevisiae deletion strains, locus YOR061W, strain CKA2, hits give low values 0.984 | S. cerevisiae deletion strains, locus YOR069W, strain VPS5, hits give low values 0.977 | S. cerevisiae deletion strains, locus YOR070C, strain gyp1, hits give low values 0.983 | S. cerevisiae deletion strains, locus YOR080W, strain dia2, hits give low values 0.99 | S. cerevisiae deletion strains, locus YOR083W, strain WHI5, hits give low values 0.98 | S. cerevisiae deletion strains, locus YOR106W, strain vam3, hits give low values 0.916 | S. cerevisiae deletion strains, locus YOR136W, strain idh2, hits give low values 0.988 | S. cerevisiae deletion strains, locus YOR144C, strain elg1, hits give low values 0.973 | S. cerevisiae deletion strains, locus YOR184W, strain ser1, hits give low values 0.943 | S. cerevisiae deletion strains, locus YOR231W, strain MKK1, hits give low values 0.945 | S. cerevisiae deletion strains, locus YOR265W, strain rbl2, hits give low values 0.986 | S. cerevisiae deletion strains, locus YOR270C, strain vph1, hits give low values 0.846 | S. cerevisiae deletion strains, locus YOR290C, strain snf2, hits give low values 0.975 | S. cerevisiae deletion strains, locus YOR316C, strain cot1, hits give low values 0.977 | S. cerevisiae deletion strains, locus YPL055C, strain LGE1, hits give low values 0.967 | S. cerevisiae deletion strains, locus YPL078C, strain atp4, hits give low values 0.98 | S. cerevisiae deletion strains, locus YPL106C, strain sse1, hits give low values 1.02 | S. cerevisiae deletion strains, locus YPL240C, strain hsp82, hits give low values 0.969 | S. cerevisiae deletion strains, locus YPL241C, strain CIN2, hits give low values 0.976 | S. cerevisiae deletion strains, locus YPL256C, strain CLN2, hits give low values 0.973 | S. cerevisiae deletion strains, locus YPR119W, strain clb2, hits give low values 0.974 | S. cerevisiae deletion strains, locus YPR141C, strain kar3, hits give low values 0.978 | S. cerevisiae deletion strains, locus YPR163C, strain tif3, hits give low values 0.97 | S. cerevisiae deletion strains, locus YPR167C, strain met16, hits give low values 0.984 | S. cerevisiae deletion strains, strain wtn01, hits give low values 0.965 | S. cerevisiae strains, strain wild type, hits give low values 0.987
active: S. cerevisiae deletion strains, locus YLR262C, strain YPT6 (second series), hits give low values 0.838
